Measurements as given in the antibiotic and cytotoxicity screens of Wong et al. (2023).
The whole screen tested about 39,000 compounds, of which about 1,500 (3.8%) were called active. Shown is part of a subset that was picked to be rich in actives.

Test system: HSkMC (human skeletal muscle cells)
Assay: cytotoxicity call (relative viability < 0.9)
Details: 10 µM

| SMILES | cytotoxicity call |
| --- | --- |
| C[C@H]1CCCCO[C@H](CN(C)CC2CCCCC2)[C@@H](C)CN([C@@H](C)CO)C(=O)c2cc(NC(=O)Nc3ccc(F)cc3)ccc2O1 | inactive |
| CCCCCCCCCCCCCCCC[N+](C)(C)C | active |
| COC(=O)C1=CO[C@@H](O[C@@H]2O[C@H](CO)[C@@H](O)[C@H](O)[C@H]2O)/C(=C\CO)[C@@H]1CC(=O)OCCc1ccc(O)cc1 | inactive |
| COC[C@@H]1CNN1C(=O)c1cc(C)oc1C | inactive |
| CC(C)NC(=O)Nc1ccc2c(c1)C(=O)N([C@H](C)CO)C[C@@H](C)[C@@H](CN(C)S(=O)(=O)c1cn(C)cn1)O2 | inactive |
| C[C@@H]1CN([C@H](C)CO)C(=O)c2cc(NC(=O)c3ccncc3)ccc2O[C@H]1CN(C)S(=O)(=O)c1ccc(F)cc1 | inactive |
| C[C@H](CO)N1C[C@H](C)[C@H](CN(C)C(=O)NC2CCCCC2)Oc2c(NC(=O)Nc3ccc(C(F)(F)F)cc3)cccc2C1=O | inactive |
| Cl.N=c1ccn2c(n1)OC1C(O)C(CO)OC12 (stereo not given) | inactive |
| CC(C)NC(=O)N(C)C[C@H]1Oc2cc(C#Cc3cccc(F)c3)ccc2S(=O)(=O)N([C@@H](C)CO)C[C@@H]1C | inactive |
| COCC(=O)Nc1ccc2c(c1)OC[C@@H](C)N(C(=O)c1ccccc1F)C[C@@H](C)[C@@H](OC)CN(C)C2=O | inactive |
| CC(C)NC(=O)Nc1ccc2c(c1)C(=O)N([C@H](C)CO)C[C@H](C)[C@H](CN(C)S(=O)(=O)c1cn(C)cn1)OCCCC[C@H](C)O2 | inactive |
| C[C@H](CO)N1C[C@H](C)[C@H](CN(C)C(=O)C2CC2)Oc2ncc(-c3ccc(C(=O)N(C)C)cc3)cc2C1=O | inactive |
| CCCC#Cc1cnc2c(c1)C(=O)N([C@@H](C)CO)C[C@H](C)[C@H](CN(C)C(=O)c1ccc3c(c1)OCO3)O2 | inactive |
| CC/1=C(CCC(=O)O)/C/2=C/c3[nH]c(c(c3CCC(=O)O)C)/C=C/3\N=C(/C=C/4\N=C(\C=C1/N2)C(=C4C)C=C)C(=C3C)C=C | inactive |
| C[C@H]1CN([C@@H](C)CO)C(=O)Cc2cc(NC(=O)Nc3ccc(C(F)(F)F)cc3)ccc2O[C@H]1CN(C)C(=O)Nc1ccc(F)cc1 | inactive |
| Cc1ccc(S(=O)(=O)Nc2ccc3c(c2)CC(=O)N([C@H](C)CO)C[C@@H](C)[C@@H](CN(C)Cc2ccc(Cl)c(Cl)c2)O3)cc1 | active |
| COc1ccccc1CNC(=O)C[C@@H]1C[C@H]2c3cc(NC(=O)c4ccc5c(c4)OCO5)ccc3O[C@H]2[C@H](CO)O1 | active |
| CN(C)CC(=O)N[C@@H]1CC[C@H](CC(=O)NCCN2CCCCC2)O[C@H]1CO | inactive |
| COc1ccc2c3c(n(c2c1)C)[C@H](CO)N(C[C@]13CN(C1)C(=O)CN(C)C)C(=O)CN(C)C | inactive |
| COc1ccc2c3c([nH]c2c1)[C@H](CO)N(C[C@]13CCN(CC1)CC1CCCC1)C(=O)CN1CCOCC1 | inactive |
| CCN(CC)CCOc1ccc(Nc2ncc3cc(-c4c(Cl)cccc4Cl)c(=O)n(C)c3n2)cc1 | active |

| SMILES | cytotoxicity call |
| --- | --- |
| O=C(Nc1ccc([N+](=O)[O-])cc1Cl)c1cc(Cl)ccc1O | active |
| CCCCCCO[C@H](C)c1c(c/2[nH]c1/C=C/1\N=C(/C=C/3\NC4=C(CC(=O)C4=C3C)C3=N/C(=C2)[C@@H](C)[C@@H]3CCC(=O)O)C(=C1C)CC)C | active |
| COc1c(O)cc(O)cc1O | inactive |
| COc1ccccc1CNC(=O)C[C@H]1C[C@H]2c3cc(NC(=O)NC4CCCC4)ccc3O[C@H]2[C@H](CO)O1 | inactive |
| C[C@H]1CN([C@@H](C)CO)C(=O)c2cc(C#Cc3ccccn3)cnc2O[C@H]1CN(C)C(=O)CCN1CCCCC1 | inactive |
| C[C@@H]1CN([C@H](C)CO)C(=O)c2cccc(NC(=O)c3nc4ccccc4s3)c2O[C@@H]1CN(C)Cc1ccc(C(F)(F)F)cc1 | inactive |
| C[C@H]1CN([C@@H](C)CO)C(=O)Cc2cc(NC(=O)Nc3ccc(C(F)(F)F)cc3)ccc2O[C@H]1CN(C)Cc1ccc(C(F)(F)F)cc1 | active |
| CC(=O)N[C@H]1[C@H](Oc2nc3cc(C)ccc3o2)O[C@H](CO)[C@@H](O)[C@@H]1O | inactive |
| C[C@H]1CN([C@@H](C)CO)C(=O)c2cc(NC(=O)Nc3ccc(F)cc3)ccc2O[C@@H]1CN(C)Cc1ccc(C(F)(F)F)cc1 | inactive |
| NC(=O)NCC#Cc1ccc2c(c1)[C@]1(C(=O)N2)[C@H](C(=O)O)[C@H]2C(=O)O[C@H](c3ccccc3)[C@H](c3ccccc3)N2[C@@H]1c1ccc(OCCO)cc1 | inactive |
| C[C@@H]1CCCCO[C@@H](CN(C)Cc2ccc(C(F)(F)F)cc2)[C@@H](C)CN([C@@H](C)CO)C(=O)c2cc(NC(=O)NC3CCCCC3)ccc2O1 | active |
| C[C@H]1CN([C@@H](C)CO)C(=O)Cc2cc(NC(=O)Nc3ccc(C(F)(F)F)cc3)ccc2O[C@H]1CN(C)S(C)(=O)=O | inactive |
| C[C@H]1CN([C@@H](C)CO)C(=O)c2cccc(NC(=O)Nc3ccc(C(F)(F)F)cc3)c2O[C@@H]1CN(C)Cc1ccc(Cl)c(Cl)c1 | active |
| Cc1noc(C)c1S(=O)(=O)Nc1ccc2c(c1)C(=O)N([C@H](C)CO)C[C@H](C)[C@H](CN(C)S(C)(=O)=O)OCCCC[C@H](C)O2 | inactive |
| C[C@H]1CN([C@@H](C)CO)C(=O)Cc2cc(NC(=O)CCCCCC(=O)Nc3ccccc3N)ccc2O[C@@H]1CN(C)Cc1ccc(C(F)(F)F)cc1 | inactive |
| COCC(=O)N(C)C[C@@H]1Oc2cc(C#CC(C)(C)O)ccc2S(=O)(=O)N([C@H](C)CO)C[C@H]1C | inactive |
| C[C@@H]1CN([C@@H](C)CO)C(=O)c2cc(NS(=O)(=O)c3ccc(Cl)cc3)ccc2O[C@@H](C)CCCCO[C@H]1CN(C)Cc1ccc(C(F)(F)F)cc1 | active |
| C[C@@H]1CCCCO[C@@H](CN(C)C(=O)Nc2ccc(C(F)(F)F)cc2)[C@@H](C)CN([C@@H](C)CO)C(=O)c2cc(NC(=O)C3CCCCC3)ccc2O1 | inactive |
| C[C@@H]1CN([C@H](C)CO)C(=O)c2cc(NC(=O)Cc3ccccc3)ccc2O[C@@H](C)CCCCO[C@H]1CN(C)C(=O)Nc1cccc2ccccc12 | inactive |
| C[C@@H]1CN([C@H](C)CO)C(=O)Cc2cc(NC(=O)Nc3ccc(C(F)(F)F)cc3)ccc2O[C@@H]1CN(C)C(=O)Nc1ccc(F)cc1 | inactive |
| CC(C)C[C@H]1NC(=O)N(C)C1=O | inactive |

| SMILES | cytotoxicity call |
| --- | --- |
| CC(C)c1cccc(C(C)C)c1NC(=O)Cc1cccs1 | inactive |
| CN(C)CCCNC(=O)C[C@H]1CC[C@H]2[C@@H](COC[C@@H](O)CN2S(=O)(=O)c2ccc(Cl)cc2)O1 | inactive |
| C[C@@H]1CN([C@H](C)CO)C(=O)c2cc(NC(=O)Nc3cccc4ccccc34)ccc2O[C@H]1CN(C)C(=O)NC1CCCCC1 | active |
| COc1ccc(NC(=O)N(C)C[C@H]2OCCCC[C@H](C)Oc3ccc(NC(=O)c4ccncc4)cc3C(=O)N([C@H](C)CO)C[C@@H]2C)cc1 | inactive |
| C[C@H]1CN([C@@H](C)CO)C(=O)Cc2cc(NC(=O)Nc3ccc(Cl)c(Cl)c3)ccc2O[C@H]1CN(C)S(=O)(=O)c1ccc(Oc2ccccc2)cc1 | inactive |
| C[C@H]1CN([C@@H](C)CO)C(=O)c2cccc(NC(=O)Nc3cccc4ccccc34)c2O[C@H]1CN(C)Cc1ccc(Cl)c(Cl)c1 | inactive |
| Cc1ccc(S(=O)(=O)N(C)C[C@@H]2Oc3ccc(NS(=O)(=O)c4cccs4)cc3CC(=O)N([C@@H](C)CO)C[C@H]2C)cc1 | inactive |
| C[C@H](CO)N1C[C@H](C)[C@H](CN(C)C(=O)Nc2cccc3ccccc23)Oc2c(NC(=O)Nc3ccc(C(F)(F)F)cc3)cccc2C1=O | inactive |
| C[C@H](CO)N1C[C@H](C)[C@H](CN(C)C(=O)Nc2cccc3ccccc23)Oc2c(NS(=O)(=O)c3ccc(Cl)cc3)cccc2C1=O | inactive |
| C=C(C)C1CCC2(C)CCC3(C)C(CCC4C5(C)CCC(O)C(C)(C)C5CCC43C)C12 (stereo not given) | inactive |
| C[C@H]1CCCCO[C@@H](CN(C)S(=O)(=O)c2ccccc2)[C@@H](C)CN([C@@H](C)CO)C(=O)c2cc(NC(=O)Nc3ccc(C(F)(F)F)cc3)ccc2O1 | inactive |
| COc1ccc(CN(C)C[C@H]2Oc3ccc(NC(=O)Nc4cccc5ccccc45)cc3CC(=O)N([C@@H](C)CO)C[C@H]2C)cc1 | inactive |
| COc1ccc(S(=O)(=O)Nc2ccc3c(c2)C(=O)N([C@H](C)CO)C[C@H](C)[C@@H](CN(C)C(=O)NC(C)C)O3)cc1 | inactive |
| C[C@H](CO)N1C[C@H](C)[C@H](CN(C)Cc2ccc(C(=O)Nc3ccccc3N)cc2)Oc2ccc(NC(=O)Cc3cn(C)c4ccccc34)cc2C1=O | inactive |
| COC(=O)CSc1nc(=O)c(C)n[nH]1 | inactive |
| C[C@@H]1CN([C@H](C)CO)C(=O)c2cc(C#Cc3cccc(F)c3)cnc2O[C@H]1CN(C)CC1CCOCC1 | inactive |
| COCCNC(=O)NC(=O)COC(=O)c1cccn1C | inactive |
| Cc1c(CN2CCN(C(=O)[C@H](C)O)CC2)sc2c(N3CCOCC3)nc(-c3cnc(N)nc3)nc12 | active |
| C[C@H](CO)N1C[C@H](C)[C@@H](CN(C)Cc2ccc(Cl)c(Cl)c2)Oc2ccc(NC(=O)Cc3cn(C)c4ccccc34)cc2C1=O | inactive |
| CC(=CCC1=C(C)C(=O)c2ccccc2C1=O)CCCC(C)CCCC(C)CCCC(C)C (stereo not given) | inactive |
